A selection: hits, their analogues and other compounds. The true share with any hit is near 7%.
HP1b chromo inh – HTS for Inhibitors of HP1-beta Chromodomain Interactions with Methylated Histone Tails; AlphaScreen HP1-beta / biotin-H3K9me3 peptide binding; Potency, µM (top dose mostly 114 µM), for the others: at the highest dose activity change, negative = inhibition, most hits filed as inhibitors; actives 0.56% (n = 390,000); AID 540317, 2011; note: potency is the fitted concentration of half-maximal effect; nearly all actives have a fitted effect of over 70% in size
Target sequence (P83916 whole entry, looked up): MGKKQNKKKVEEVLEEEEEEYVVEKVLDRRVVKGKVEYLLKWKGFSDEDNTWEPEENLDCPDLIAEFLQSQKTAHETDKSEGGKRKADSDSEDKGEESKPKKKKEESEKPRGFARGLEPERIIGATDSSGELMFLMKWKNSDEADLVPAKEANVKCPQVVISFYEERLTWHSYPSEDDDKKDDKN
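AlphaScreen: HP1-beta (50 nM) preformed 30 min with biotin-H3(1-18)K9me3 peptide (50 nM) in PBS pH 7.4, 0.01% Tween-20. Compound added for 30 min at RT, then streptavidin donor/nickel chelate acceptor beads (10 ug/mL) for 30 min.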
JMJD2A Tudor inh – qHTS Assay for Inhibitors of JMJD2A-Tudor Domain; Lysine-specific demethylase 4A (Homo sapiens), O75164; AlphaScreen JMJD2A-Tudor / H3K4me3 peptide binding; Potency, µM (doses to about 114 µM), inactives show at the highest dose activity change, negative = inhibition, most hits filed as inhibitors; actives 4.4% (n = 390,000); note: potency is the fitted concentration of half-maximal effect; % is set by controls: 0 for no effect and ±100 for the full control effect; nearly all actives have a fitted effect of over 50% in size
PI5P4Ka inh – qHTS for Inhibitors of phosphatidylinositol 5-phosphate 4-kinase (PI5P4K); Phosphatidylinositol 5-phosphate 4-kinase type-2 alpha (Homo sapiens), P48426; max response, %; PI5P4Kalpha enzyme, ADP-Glo luminescence, 60 min; hits give low values; actives 1.2% (n = 330,000); AID 652105, 2013; active = max response of -50% or lower; inconclusive = between -30% and -50%; inactive = -30% or higher; note: value at the top dose of about 77 µM; % is set by controls: 0 for no effect and ±100 for the full control effect
Target sequence (P48426 whole entry, looked up): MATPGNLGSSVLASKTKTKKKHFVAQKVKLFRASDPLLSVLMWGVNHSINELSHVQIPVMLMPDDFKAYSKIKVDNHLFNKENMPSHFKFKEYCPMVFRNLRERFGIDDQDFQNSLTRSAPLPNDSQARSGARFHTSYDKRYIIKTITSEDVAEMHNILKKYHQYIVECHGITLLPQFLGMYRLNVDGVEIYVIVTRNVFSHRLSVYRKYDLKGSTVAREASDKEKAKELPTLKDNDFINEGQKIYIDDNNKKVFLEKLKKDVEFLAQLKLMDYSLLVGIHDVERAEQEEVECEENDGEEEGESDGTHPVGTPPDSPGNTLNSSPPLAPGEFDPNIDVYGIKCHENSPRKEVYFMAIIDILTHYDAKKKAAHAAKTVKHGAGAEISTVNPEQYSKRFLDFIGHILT
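Single end-point luminescence (ADP-Glo) quantified ADP from PI5P4Kalpha turnover; ATP 5 microM final, 1 h at RT, 0.1% CHAPS and 0.28 mM EGTA in HEPES pH 7.4.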
BAZ2B inh – qHTS Assay for Inhibitors of BAZ2B | Bromodomain adjacent to zinc finger domain protein 2B (Homo sapiens), Q9UIF8 | AlphaScreen BAZ2B-H3K14Ac peptide displacement | Potency, µM (titrated, usually from 114 µM), for the others: at the top dose activity change, negative = inhibition, hits mostly inhibitors | actives 4.4% (n = 360,000); note: potency is the fitted concentration of half-maximal effect; % is set by controls: 0 for no effect and ±100 for the full control effect; nearly all actives have a fitted effect of over 60% in size
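Complex of BAZ2B and biotin-H3K14Ac (50 nM apiece) forms over 30 min at RT, then faces library compounds up to 110 uM for another 30 min; AlphaScreen beads added, 20 min dark incubation, luminescence read.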
PLK1 PBD block – qHTS for Inhibitors of PLK1-PDB (polo-like kinase 1 - polo-box domain): Primary Screen | Plk1 PBD binding of FITC phosphopeptide, fluorescence polarization | AID 720504, 2013 | actives 2.8% (n = 360,000) | Serine/threonine-protein kinase PLK1 (Homo sapiens), P53350 | Potency, µM, without a hit: max response, negative = inhibition, most hits filed as inhibitors; note: potency is the fitted concentration of half-maximal effect; series mostly up to about 57 µM; % is set by controls: 0 for no effect and ±100 for the full control effect; nearly all actives have a fitted effect of over 65% in size
KAT2A inh – qHTS Assay for Inhibitors of GCN5L2; Histone acetyltransferase KAT2A (Homo sapiens), Q92830; GCN5L2 HAT assay, ThioGlo1 CoA-SH fluorescence; Potency, µM (titrated, usually from 58.9 µM), for inactives: at the top dose activity change, negative = inhibition, usual class: inhibitors; actives 0.21% (n = 390,000); AID 504327, 2011; note: potency is the fitted concentration of half-maximal effect; % is set by controls: 0 for no effect and ±100 for the full control effect
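GCN5L2 (20 nM) in 50mM HEPES pH 7.5, 0.1mM EDTA, 0.01% Tween-20 preincubated 15 min with compounds at room temperature. Reaction started with H3(1-25) 75uM, acetyl-CoA 70uM, ThioGlo1 50uM; CoA-thiol fluorescence (Ex340/Em540) read at 0 and 20 min.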
Starred values were filed as active, the others as inactive; ? = inconclusive; . = no result given; [ ] = another dose, or the depositor's remark. Unless noted, calls come from the whole dose curve; as a rule, active = well fitted curve in the direction sought with a large enough effect; inconclusive = small, poorly fitted or top-dose-only effect, or another doubt; inactive = no such curve, though single readings can be large; an effect the other way counts as inactive or inconclusive.

SMILES	HP1b chromo inh	JMJD2A Tudor inh	PI5P4Ka inh	BAZ2B inh	PLK1 PBD block	KAT2A inh
Nc1ncnc2c1ncn2[C@@H]1O[C@H](COP(=O)(O)OP(=O)(O)OP(=O)(O)O)[C@H]2OC3(O[C@H]21)C([N+](=O)[O-])=CC(=[N+]([O-])[O-])C=C3[N+](=O)[O-] (stereo partly specified)	.	.	.	.	.	-7%
CC1CC(C)CN(C(=O)C2CCC(CNc3c(N4CCCCC4)c(=O)c3=O)CC2)C1 (stereo unspecified)	19%	-13%	-4	8%	-7%	?
Nc1c2c(nc3ccccc13)CCN(Cc1ccccc1)C2	7%	?	-12	?	?	-3%
COc1ccc(OCC#CCN2CCNCC2)cc1	?	6.3µM*	8	32µM*	-10%	-5%
Clc1ccc2c(c1)CCc1cccnc1C2=C1CCNCC1	.	.	.	?	.	19%
CCC1(O)C(=O)OCc2c1cc1n(c2=O)Cc2cc3cc(O)ccc3nc2-1 (stereo unspecified)	-14%	?	?	.	12µM*	.
Cn1nc(-c2ccc(C(=O)Nc3ccc(OC(F)(F)F)cc3)cc2)c2ccccc2c1=O	45%	0%	.	2%	.	1%
CN(C)c1ccc(/C=C2/C(=O)NC(=O)N(Cc3ccco3)C2=O)cc1	-7%	-35%	-58*	-31%	1.9µM*	-9%
Cn1c(O)c(C(c2ccncc2)c2c(O)n(C)c(=S)n(C)c2=O)c(=O)n(C)c1=S	26%	-36%	3	-3%	-27%	-13%
Cc1cc2ccccc2n1CCNC(=O)COc1ccccc1	?	20µM*	1	?	-23%	-3%
COc1ccccc1CN1CCNCC1	.	.	-1	.	1%	.
CC1(C)[C@@H](O)C[C@H]2[C@](C)(O)[C@@H]3CC[C@H]4[C@@H](O)[C@@]3(C[C@@H](O)[C@@]21O)C[C@@]4(C)O	.	.	.	.	.	7%
CCC(Oc1ccc(Cl)cc1)C(=O)OC1CC2CCC(C1)N2C (stereo unspecified)	.	.	.	.	.	0%
CC(C)c1ccc(C(O)P(=O)(OCc2ccccc2)c2ccc(N(C)C)cc2)cc1 (stereo unspecified)	-3%	?	-3	?	4%	-3%
O=C1/C(=C\c2ccccc2)C[C@@]2(O)[C@H]3Cc4ccc(O)c5c4[C@@]2(CCN3CC2CC2)[C@H]1O5	.	.	.	.	.	4%
O=c1[nH]c2sccc2c2ccccc12	.	.	.	.	.	-15%
Clc1ccc(C2=CCC[C@H]3CC[C@@H]2N3)cn1	.	.	.	.	.	9%[0.501 µM]
O=[N+]([O-])c1cc(S(=O)(=O)c2ccc(O)c([N+](=O)[O-])c2)ccc1O	?	56µM*	-64*	50µM*	-25%	-3%
CCn1cc(C=C2C(=O)NC(=O)NC2=O)c2ccccc21	16%[57 µM]	-22%	-25	1%	7%	-12%
O=C(c1ccc(CNS(=O)(=O)c2ccccc2)cc1)N1CCC2(CC1)OCCO2	-2%	?	-3	?	21µM*	0%
COc1cc(CNCCc2ccc3c(c2)OCO3)cc(OC)c1OC	?	0.79µM*	-8	56µM*	-1%	-7%
Cc1o[nH]c(=O)c1C[C@@H](N)C(=O)O	12%	?	.	.	.	-14%[0.501 µM]
CN(C)c1nc(-c2ccccc2)[n+](C)s1	1%	-18%	?	1%	4.7µM*	?
CC(C)[C@@H]1CN[C@H](C(=O)O)[C@@H]1CC(=O)O	.	.	.	.	.	-7%
CCOc1cc(/C=C(\C#N)C(=O)NCC2CCCO2)ccc1OCC(N)=O (stereo unspecified)	-16%	-24%	-4	-11%	30µM*	-8%
SMILES	HP1b chromo inh	JMJD2A Tudor inh	PI5P4Ka inh	BAZ2B inh	PLK1 PBD block	KAT2A inh
CN1C(=O)C(=Cc2ccc(SC3CCCCC3)o2)C(=O)N(C)C1=O	?	?	-6	56µM*	0.6µM*	-24%
O=[As](O)(O)c1ccc(N=Nc2ccc(O)cc2)cc1	-2%	-12%	-13	-17%	-6%	-8%
CS(=O)(=O)N1CCC2(CCCN(Cc3ccncc3)C2)CC1	.	.	.	.	.	8%
CCc1ccc(CNCCc2ccccc2F)cc1	31%	-11%	2	2%	-7%	-4%
CC(=O)NC1N=C(C)N(c2ccccc2)C1=O (stereo unspecified)	?	45µM*	1	-15%	27µM*	-10%
C(=C/c1ccccc1)/CN1CCN(CCOC(c2ccccc2)c2ccccc2)CC1	.	.	.	.	.	-28%
N[C@@H](Cc1cc(I)c(O)c(I)c1)C(=O)O	?	11µM*	-98*	7%	-14%	?
CCOc1cccc(N2C(=O)/C(=C/c3ccco3)C(=O)NC2=S)c1	20µM*	22µM*	-93*	32µM*	12µM*	?
Cc1ccccc1-c1ccc2n1Cc1cnnn1-c1ccccc1-2	?	50µM*	6	.	-8%	.
O=C(c1ccc(CNS(=O)(=O)c2ccc(Br)cc2)cc1)N1CCC2(CC1)OCCO2	15%	9%	-1	-7%	4%	1%
O=c1c2ccccc2nc(-c2cccs2)n1-c1ccccc1	20%	9%	-3	-23%	-5%	1%
CCOP(=O)(OCC)O/C(=C/Cl)c1ccc(Cl)cc1Cl	.	.	.	.	.	-10%
CC(=O)CC(c1ccccc1)c1c(O)c2cc(O)ccc2oc1=O (stereo unspecified)	.	.	.	.	.	28%
NS(=O)(=O)c1ccc(CNC(=O)COc2ccc3c4c(c(=O)oc3c2)CCCC4)cc1	3%	35µM*	-14	-3%[57.1 µM]	24µM*	-14%
Cc1ccc(N2C(=O)NC(=O)/C(=C\c3cc(C)n(-c4sc5c(c4C#N)CCCC5)c3C)C2=O)cc1	-14%	?	?	?	0.6µM*	24%
CCCCC12CN3CC(C)(CN(C1)C3c1ccccn1)C2=O (stereo unspecified)	11%	25µM*	.	8.9µM*	.	1%
COc1cc(OC)c(OC)cc1/C=C1\C(=O)NC(=O)N(Cc2ccccc2)C1=O	17%	-7%	-25	-28%	2.7µM*	-10%
CN(CC(=O)Nc1ccc(N2CCOCC2)cc1)CC(=O)Nc1cccc(C#N)c1	-4%	-29%	3	?	-15%	1%
